What all share (conditions): mRNA level, 48 h; actives raise or lower the signal
Read-out in assay [1]: growth arrest and DNA damage 45 (GADD45A), GADD45A (gene 1647)
The experiment in a line: LTEA_HepaRG_GADD45A: Life Technologies and Expression Analysis (LTEA) Assay for growth arrest and DNA damage 45 (GADD45A) using HepaRG (AID 2283458). In outline: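 GADD45A expression was measured by TaqMan qRT-PCR against three housekeeping genes (ACTB, GAPDH, POLR2A) after 48 h treatment of HepaRG cells. Eight-point half-log series up to 100 uM in 0.5% DMSO, run in duplicate.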

Read-out in assay [2]: Forkhead box O3 (FOXO3), FOXO3 (gene 2309)
The experiment in a line: LTEA_HepaRG_FOXO3: Life Technologies and Expression Analysis (LTEA) Assay for Forkhead box O3 (FOXO3) using HepaRG (AID 2283459). Summed up: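 qRT-PCR readout of FOXO3 transcript, normalized to three housekeeping genes (ACTB, GAPDH, POLR2A); gain or loss fitted against 0.5% DMSO vehicle. HepaRG cells, 48 h chemical exposure, 8-point half-log series, top 100 uM.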

Read-out in assay [3]: ABC Transporter (ABCB1), ABCB1 (gene 5243)
The experiment in a line: LTEA_HepaRG_ABCB1: Life Technologies and Expression Analysis (LTEA) Assay for ABC Transporter (ABCB1) using HepaRG (AID 2283460). Summed up:
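HepaRG, 48 h exposure, 8-pt half-log series from 100 uM, 0.5% DMSO vehicle, duplicates. Readout: ABCB1 transcript by Fluidigm TaqMan qRT-PCR, housekeeping-normalized; bidirectional curve fit vs DMSO baseline.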

Read-out in assay [4]: growth arrest and DNA damage 45 (GADD45B), GADD45B (gene 4616)
The experiment in a line: LTEA_HepaRG_GADD45B: Life Technologies and Expression Analysis (LTEA) Assay for growth arrest and DNA damage 45 (GADD45B) using HepaRG (AID 2283461). In outline:
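Differentiated HepaRG cells, plated 48 h then switched to serum-free induction medium, were exposed 48 h in duplicate to eight half-log concentrations from 100 uM in 0.5% DMSO; mRNA quantified by qRT-PCR, normalized to ACTB/GAPDH/POLR2A, bidirectional fit versus DMSO.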

Read-out in assay [5]: ABC Transporter (ABCC3), ABCC3 (gene 8714)
The experiment in a line: LTEA_HepaRG_ABCC3: Life Technologies and Expression Analysis (LTEA) Assay for ABC Transporter (ABCC3) using HepaRG (AID 2283462). In outline: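 HepaRG cells in serum-free induction medium were exposed for 48 h in duplicate to 8-point half-log concentrations topping at 100 uM in 0.5% DMSO. ABCC3 mRNA was measured by qRT-PCR normalized to ACTB, GAPDH and POLR2A, with bidirectional fitting versus DMSO.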

Read-out in assay [6]: ABC Transporter (ABCB11), ABCB11 (gene 8647)
The experiment in a line: LTEA_HepaRG_ABCB11: Life Technologies and Expression Analysis (LTEA) Assay for ABC Transporter (ABCB11) using HepaRG (AID 2283463). Summed up:
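HepaRG, 48 h exposure, 8-pt half-log CRC top 100 uM, 0.5% DMSO vehicle, duplicates. Readout: TaqMan qRT-PCR of ABCB11 mRNA, housekeeping-normalized (ACTB/GAPDH/POLR2A). Bidirectional fit vs DMSO baseline.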

Read-out in assay [7]: ABC Transporter (ABCC2), ABCC2 (gene 1244)
The experiment in a line: LTEA_HepaRG_ABCC2: Life Technologies and Expression Analysis (LTEA) Assay for ABC Transporter (ABCC2) using HepaRG (AID 2283464). Summed up: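 HepaRG cells were plated 48 h, switched to serum-free induction medium, then exposed in duplicate for 48 h to 8 concentrations (top 100 uM, half-log steps, 0.5% DMSO). ABCC2 mRNA was measured by qRT-PCR normalized to ACTB/GAPDH/POLR2A; bidirectional fitting versus DMSO.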

Read-out in assay [8]: Broad substrate specificity ATP-binding cassette transporter ABCG2 (Homo sapiens) (UniProt Q9UNQ0)
The experiment in a line: LTEA_HepaRG_ABCG2: Life Technologies and Expression Analysis (LTEA) Assay for ABC Transporter (ABCG2) using HepaRG (AID 2283465). In outline:
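HepaRG, 48 h exposure, 8-pt half-log series from 100 uM, 0.5% DMSO vehicle, duplicates. Readout: ABCG2 transcript by qRT-PCR (Fluidigm array), housekeeping-normalized; bidirectional curve fit relative to DMSO baseline.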

Read-out in assay [9]: ATP-citrate lyase (ACLY), ACLY (gene 47)
The experiment in a line: LTEA_HepaRG_ACLY: Life Technologies and Expression Analysis (LTEA) Assay for ATP-citrate lyase (ACLY) using HepaRG (AID 2283466). Summed up:
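qRT-PCR readout of ACLY transcript after 48 h chemical treatment of HepaRG cells; expression normalized to three housekeeping genes. Eight-point half-log series, highest 100 uM, 0.5% DMSO vehicle. Gain or loss fitted against DMSO baseline.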

Read-out in assay [10]: Peroxisomal acyl-coenzyme A oxidase 1 (ACOX1) gene, ACOX1 (gene 51)
The experiment in a line: LTEA_HepaRG_ACOX1: Life Technologies and Expression Analysis (LTEA) Assay for Peroxisomal acyl-coenzyme A oxidase 1 (ACOX1) gene using HepaRG (AID 2283467). In outline:
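HepaRG, 48 h chemical exposure, 8-pt half-log series from 100 uM top, 0.5% DMSO vehicle, duplicates. Readout: ACOX1 mRNA by Fluidigm qRT-PCR, housekeeping-normalized; bidirectional fit vs DMSO baseline.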

Activity calls are given as the source filed them. Rule for the calls: active = hit-call score of the fitted dose curve at least 0.9, where 1 is the maximum; inactive = score below 0.9.

Chain of Broad substrate specificity ATP-binding cassette transporter ABCG2 (Homo sapiens) (Q9UNQ0 whole entry, looked up): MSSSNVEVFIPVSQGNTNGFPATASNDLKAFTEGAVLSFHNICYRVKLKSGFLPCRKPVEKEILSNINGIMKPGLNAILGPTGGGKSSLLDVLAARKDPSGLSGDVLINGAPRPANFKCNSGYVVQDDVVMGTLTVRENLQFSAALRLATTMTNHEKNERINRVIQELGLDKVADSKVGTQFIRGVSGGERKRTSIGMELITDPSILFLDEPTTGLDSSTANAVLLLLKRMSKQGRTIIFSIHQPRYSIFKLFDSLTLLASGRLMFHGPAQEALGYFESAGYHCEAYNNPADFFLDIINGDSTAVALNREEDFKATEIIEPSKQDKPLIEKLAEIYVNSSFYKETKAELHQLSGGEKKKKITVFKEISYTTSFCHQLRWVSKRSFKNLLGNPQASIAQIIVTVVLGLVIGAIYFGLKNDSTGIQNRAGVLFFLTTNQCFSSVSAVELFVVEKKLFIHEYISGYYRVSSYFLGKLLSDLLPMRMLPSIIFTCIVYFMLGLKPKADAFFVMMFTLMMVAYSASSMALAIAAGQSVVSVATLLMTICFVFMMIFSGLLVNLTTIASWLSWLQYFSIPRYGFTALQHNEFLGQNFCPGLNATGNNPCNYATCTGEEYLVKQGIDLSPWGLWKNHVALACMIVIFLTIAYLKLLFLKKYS

Consider `CCCCC(CC)CO` (centres undefined), for which the compound was called inactive in [1], in assay [2], in assay [3], in assay [4], in assay [5] and in assay [6]. The result in assay [7], in [8], in assay [9] and in [10] was inactive.

Regarding `O=C(O)CC(O)(CC(=O)O)C(=O)O`, the call in [1], in assay [2], in [3], in [4], in [5] and in assay [6] was inactive. The compound was classed as inactive in [8], in [9] and in assay [10].

On to `O=C(O)c1cccnc1`, for which the outcome in assay [1], in [2], in assay [3], in assay [4], in assay [5] and in [6] was inactive. Further, the result in assay [7], in assay [8], in [9] and in assay [10] was inactive.

For `NC1CCCCC1`, the call in assay [1], in assay [2], in assay [3], in assay [4], in assay [5] and in assay [6] was inactive. Also, the call in assay [7], in assay [8], in assay [9] and in [10] was inactive.

For orientation: AC50 means the midpoint of the concentration-response curve, whichever way the signal moves. For the compound `O=C(N[C@@H](c1ccccc1)[C@@H]1CCCCN1)c1cccc(C(F)(F)F)c1Cl`, the outcome in [1] and in [8] was inactive. Moreover, the AC50 was 73.4 µM (active) in assay [2]; 89.9 µM (active) in assay [3]; 50 µM (active) in [4]; 12.9 µM (active) in assay [5]; 24.1 µM (active) in assay [6]; 78.1 µM (active) in [7]. In addition, the values for the AC50 in assay [9] and in assay [10] were 11.4 µM (active) and 74.2 µM (active), respectively.

As to `Cc1ccc(C(C)(C)C)c(O)c1`, the call in [1], in assay [2], in assay [3], in assay [4], in assay [5] and in assay [6] was inactive. The compound was called inactive in assay [7], in [8], in assay [9] and in assay [10].

For `CCC(C)N(C)C(=O)c1cc2ccccc2c(-c2ccccc2Cl)n1` (centres undefined), the compound was classed as inactive in assay [1], in assay [2], in assay [4], in [5], in assay [6] and in assay [9]. In assay [10], the compound was classed as inactive. Also, the values for the AC50 in [3], in assay [7] and in [8] were 5.38 µM (active), 7.48 µM (active) and 4.44 µM (active), respectively.

With `Oc1ccccc1O`, the compound was classed as inactive in assay [1], in [2], in assay [3], in [4], in assay [5] and in assay [6]. Besides, the outcome in [7], in assay [8], in [9] and in assay [10] was inactive.

Take `CC(C)(O)c1ccc(CNC(=O)c2cccnc2Oc2ccc(F)cc2)cc1`: the call in assay [1], in assay [2], in assay [3], in [4], in assay [5] and in [6] was inactive. The call in assay [8], in [9] and in assay [10] was inactive. Also, the AC50 in [7] was 29.5 µM (active).

On to `CCCC(=O)O`, for which, in [1], the AC50 was 0.0993 µM (active). Further, the call in [3], in assay [4], in [5], in assay [6], in [7] and in [8] was inactive. In addition, the result in [9] and in assay [10] was inactive.

Consider `Cc1cc(Cc2ccc(N)c(C)c2)ccc1N`, for which the compound was classed as inactive in [1], in assay [2], in assay [4], in assay [5], in [6] and in [8]. Besides, the result in assay [9] and in assay [10] was inactive. Moreover, the results for the AC50 in [3] and in assay [7] were 33.6 µM (active) and 50 µM (active), respectively.

For the compound `CC1=C(C)S(=O)(=O)CCS1(=O)=O`, the result in assay [1], in assay [7], in [8], in [9] and in assay [10] was inactive. In addition, the AC50 in assay [2] was 14.7 µM (active); in assay [3], 50 µM (active); in assay [4], 88.8 µM (active); in assay [5], 0.171 µM (active); in [6], 81 µM (active).

For `CC(C)NCC(O)c1ccc(O)c(O)c1` (centres undefined), the compound was classed as inactive in assay [1], in assay [3], in assay [4] and in assay [5]. Further, the AC50 is 0.147 µM (active) in assay [6]; 0.128 µM (active) in [7]; 0.156 µM (active) in assay [8]; 0.182 µM (active) in [9]; 0.224 µM (active) in [10].

As for `CCN(CC)CCOc1ccc(C(=C(Cl)c2ccccc2)c2ccccc2)cc1`, the call in assay [1], in assay [2], in [4], in assay [5], in assay [8] and in assay [9] was inactive. Moreover, the AC50 is 79.9 µM (active) in assay [3], 24.9 µM (active) in [6], 67.3 µM (active) in [7] and 13.3 µM (active) in assay [10].

On to `CCOCCOCCO`, for which the result in assay [1], in [2], in assay [3], in [4], in [5] and in assay [6] was inactive. Besides, the call in assay [7], in assay [8], in [9] and in assay [10] was inactive.

For the compound `S=c1[nH]c2ccccc2s1`, the outcome in assay [1], in assay [2], in assay [3], in [4], in [5] and in assay [6] was inactive. Besides, the compound was called inactive in assay [7], in assay [8], in assay [9] and in assay [10].

In the case of `CCCCC(CC)COC(=O)CCCCCCCC(=O)OCC(CC)CCCC` (centres undefined), the result in assay [1], in assay [2], in [3], in assay [4], in assay [5] and in assay [6] was inactive. The compound was classed as inactive in [7], in assay [8], in [9] and in assay [10].

Regarding `C/C=C/c1ccc(OC)cc1`, the result in assay [1], in [2], in assay [3], in [4], in assay [5] and in [6] was inactive. Moreover, the outcome in [7], in assay [8], in assay [9] and in assay [10] was inactive.

As to `COC(=O)[C@H]1[C@H]2C[C@@H]3c4[nH]c5cc(OC)ccc5c4CCN3C[C@H]2C[C@@H](OC(=O)c2cc(OC)c(OC)c(OC)c2)[C@@H]1OC`, the outcome in [1], in assay [2], in assay [4] and in assay [8] was inactive. Besides, the AC50 is 9.75 µM (active) in assay [3]; 49.8 µM (active) in [5]; 31.4 µM (active) in assay [6]; 67.4 µM (active) in assay [7]; 42.2 µM (active) in assay [10].

Regarding `CC(N)=O`, the AC50 in assay [1] is 0.256 µM (active). Besides, the compound was classed as inactive in assay [2], in assay [3], in [4], in [5], in assay [6] and in [7]. The call in assay [8], in assay [9] and in assay [10] was inactive.

Turning to `O=C1c2c(O)cccc2Cc2cccc(O)c21`, the outcome in [1], in [2], in assay [3], in assay [4], in [5] and in assay [6] was inactive. Besides, the call in [7], in [8], in assay [9] and in [10] was inactive.

With `CC(C)c1cccc(C(C)C)c1`, the call in [1], in assay [2], in [3], in assay [4], in assay [5] and in assay [7] was inactive. Further, the outcome in assay [8], in [9] and in [10] was inactive.

Consider `O=C1OC(c2ccc(O)cc2)(c2ccc(O)cc2)c2ccccc21`, for which the call in assay [1], in assay [3], in assay [4], in [5], in assay [7] and in assay [9] was inactive. In addition, the AC50 in [2] is 50 µM (active); in assay [6], 69.8 µM (active); in [8], 79.2 µM (active); in assay [10], 50 µM (active).

As to `O=C1O[C@H]([C@H](O)CO)C(O)=C1O`, the compound was classed as inactive in [1], in [2], in [3], in assay [4], in assay [5] and in assay [6]. Also, the compound was classed as inactive in [7], in [8] and in [10].

Source of the values: PubChem BioAssay (EPA / NIEHS).
